# Compound activity: PubChem, The Scripps Research Institute Molecular Screening Center
# Shown are actives, neighbours in structure and some others; about 4.1% of the full set was active somewhere.
# ssDAF12 agonist = S. stercoralis DAF-12 nuclear receptor activators, primary screen, cell-based, luminescence, HEK293, GRIP1 co-expression, lit1-tk-luc. activation, % at 6.8 µM. AID 652126, 2013. 370,000 tested, 1% active. Nuclear hormone receptor DAF-12 (Strongyloides stercoralis). HEK293 ssDAF-12/GRIP1 lit1-tk-luc reporter; % of 3 µM dafachronic acid response;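 active = activation above the mean over all tested compounds plus 3 SD, cut at about 0.9% in these data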;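 also: 0% = DMSO-only wells and 100% = 3 µM delta7-dafachronic acid wells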
# DAX1 inh-1 = DAX1 (NR0B1) inhibitors, primary screen, cell-based, HEK293, Gal4-DAX1, luciferase luminescence; inhibition, % at 6.75 µM; 340,000 tested, 0.99% active; AID 504766, 2011; HEK293 Gal4-DAX1 luciferase reporter; Nuclear receptor subfamily 0 group B member 1 (Homo sapiens), P51843;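 active = inhibition above the mean over all tested compounds plus 3 SD, cut at about 4.2% in these data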;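 also: 0% = DAX1-transfected cells with DMSO and 100% = empty-vector control cells with DMSO; inhibition shows as a rise in luminescence from relieved DAX1 repression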
# Target sequence (P51843 207-470 limits assumed): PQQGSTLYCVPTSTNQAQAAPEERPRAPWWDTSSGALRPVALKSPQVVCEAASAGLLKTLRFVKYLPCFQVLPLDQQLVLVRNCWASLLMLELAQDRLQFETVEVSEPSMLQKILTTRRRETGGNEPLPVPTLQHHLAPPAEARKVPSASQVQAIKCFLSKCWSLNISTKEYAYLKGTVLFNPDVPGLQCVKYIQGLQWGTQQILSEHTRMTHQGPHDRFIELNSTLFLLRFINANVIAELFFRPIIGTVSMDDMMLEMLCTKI
# hgDAF-12 ag = H. glycines DAF-12 receptor agonists, primary screen, cell-based, luminescence, HEK293, GAL4 fusion, UAS-luciferase. Nuclear hormone receptor DAF-12 (Heterodera glycines), GAL4 fusion. activation, % at 6.8 µM. HEK293 GAL4-hgDAF12 UAS-luciferase reporter, agonist luminescence; normalized to butyrate control. 370,000 tested, 1.8% active. AID 687014, 2013;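 active = activation above a cutoff set at the mean of all screened compounds plus 3 SD, cut at about 10% in these data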;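 also: 0% = DMSO wells and 100% = sodium butyrate wells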
# hcDAF-12 act = H. contortus DAF-12 nuclear receptor activators, primary screen, cell-based, luminescence, HEK293, lit1-tk-luc reporter; 370,000 tested, 1.4% active; activation, % at 6.8 µM; HEK293 hcDAF-12 lit1-tk-luc reporter; 0% DMSO, 100% Δ7-dafachronic acid;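 active = activation above the mean of all tested compounds plus 3 SD, cut at about 5.5% in these data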;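 also: 100% = response to 3 µM Δ7-dafachronic acid high control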
# DAX1 inh-2 = DAX1 (NR0B1) inhibitors on StAR promoter, primary screen, cell-based, luminescence, SF-1 (NR5A1), full-length DAX-1; HEK293T StAR-luciferase reporter, SF-1/DAX-1 repression relief; inhibition, % at 6.8 µM; 370,000 tested, 1.1% active; AID 652010, 2013;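 active = inhibition above the mean over all tested compounds plus 3 SD, cut at about 3.6% in these data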;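 also: 0% = DAX-1 cells with DMSO and 100% = cells lacking DAX-1 with DMSO; higher inhibition means more luminescence from relief of DAX-1 repression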
# DAX1 conf = DAX1 (NR0B1) inhibitors relieving SF-1 repression, confirmation, cell-based, luminescence, HEK293T, full-length DAX-1, SF-1 activated StAR promoter | shares compounds with DAX1 inh-2 | HEK293T StAR-promoter luciferase reporter, SF-1/DAX-1 repression | inhibition, % at 6.8 µM | 2,400 tested, 87% active | AID 652134, 2013;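 active = inhibition above the average of every tested compound plus 3 SD, cut at about 3.8% in these data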;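 also: 0% = DAX-1 cells with DMSO and 100% = no DAX-1 control cells with DMSO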
# SF1 mutant ctr = StAR reporter signal changes without DAX1, counter-screen for DAX1 inhibitor project, cell-based, luminescence, AF-2 mutant SF-1, transactivation | shares compounds with DAX1 inh-2 | HEK293 StAR-luciferase, SF-1 AF2 mutant | inhibition, % at 6.8 µM | 2,400 tested, 78% active | AID 652136, 2013;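 active = inhibition above the mean of all tested compounds plus 3 SD, cut at about 3% in these data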;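 also: 0% = DAX-1 transfected cells with DMSO and 100% = cells without DAX-1 with DMSO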
# LXRb hcDAF ctr = LXR agonists, Gal4 luciferase reporter, confirmation, counter-screen for hcDAF-12 agonist project, cell-based, luminescence, HEK293, H. contortus campaign; shares compounds with hcDAF-12 act; HEK293 Gal4-LXR tk-luc reporter, 24 h; normalized: DMSO 0%, positive control 100%; activation, % at 6.8 µM; 3,400 tested, under 10 active; AID 743027, 2013;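 active = mean percent activation of the reporter above a cutoff set as the average over tested compounds plus their standard deviation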
# hcDAF12 conf = H. contortus DAF-12 receptor agonists, confirmation, cell-based, luminescence, HEK293, lit1-tk-luc, triplicate | shares compounds with hcDAF-12 act | AID 743032, 2013 | HEK293 hcDAF-12 lit1-tk-luc reporter; % of Δ7-dafachronic acid response | 3,400 tested, 61% active | activation, % at 6.8 µM;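 active = mean activation across triplicate tests above the threshold derived from the earlier primary screen, cut at about 5.5% in these data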;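 also: 0% = DMSO only wells and 100% = 3 µM Δ7-dafachronic acid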
# hgDAF12 conf = H. glycines DAF-12 receptor agonists, confirmation, cell-based, luminescence, HEK293, GAL4-LBD fusion; shares compounds with hgDAF-12 ag; HEK293 GAL4-hgDAF12 luciferase reporter, agonist mode; percent of butyrate response; activation, % at 6.8 µM; 3,300 tested, 80% active;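 active = mean activation over triplicate wells above the hit cutoff derived from the earlier primary screen, cut at about 11% in these data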;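 also: 0% = DMSO low control and 100% = 2 mM sodium butyrate high control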
# LXR ag 2 = LXR agonists, Gal4 luciferase reporter, confirmation, counter-screen for hgDAF-12 agonist project, cell-based, luminescence, HEK293, H. glycines campaign; activation, % at 6.8 µM; 24 h; 3,300 tested, under 10 active; shares compounds with hgDAF-12 ag;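 active = mean activation of the triplicate above a set limit carried over from the primary screen, none filed active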
# Numbers without * were called inactive; · = no result given.
SMILES,ssDAF12 agonist,DAX1 inh-1,hgDAF-12 ag,hcDAF-12 act,DAX1 inh-2,DAX1 conf,SF1 mutant ctr,LXRb hcDAF ctr,hcDAF12 conf,hgDAF12 conf,LXR ag 2
COC(=O)c1ccc(-c2nc3ccccc3[nH]2)cc1,1,-1,15*,5,5.3*,18*,9.4*,·,·,13*,1
Cc1ccc2nc(-c3ccccc3N)[nH]c2c1,1,-1,22*,9.2*,5.1*,14*,5.9*,2,10.0*,19*,1
COc1ccc(C(=O)Nc2cnccn2)cc1[N+](=O)[O-],-1,2,3,-1,-5,·,·,·,·,·,·
COC(=O)c1ccc(N=NN2CCCCCC2)cc1,0,2,10,0,3,·,·,·,·,·,·
Cc1ccc2nc(/C=C/c3cccc(F)c3)ccc2c1,2.8*,2,21*,8.3*,5.1*,10*,5.1*,2,8.7*,20*,1
O=C1CC(c2ccco2)Sc2nc3ccccc3n21 (stereo not given),2.8*,1,8,9.8*,2,·,·,0,10*,·,·
O=C(Nc1ccc2c(c1)OCCO2)c1ccc2ccccc2n1,2.7*,3,20*,21*,10.0*,13*,8.2*,2,16*,22*,1
Cc1ccc(O)c(-c2cc(-c3cccc(Br)c3)n[nH]2)c1,0,2,2,1,0,·,·,·,·,·,·
c1ccc(N=Nc2ccc(C3=NCCO3)cc2)cc1,1,3,18*,7.9*,11*,19*,9.0*,1,5,16*,1
CCCCn1nnnc1NCc1ccc(OC)c(OC)c1,-2,-2,0,8.5*,-1,·,·,0,1,·,·
CN(c1c2c(nc3ncnn13)CCCC2)C1CCCCC1,-2,·,1,-1,-1,·,·,·,·,·,·
CC(C)C[C@H]1COc2cccc(F)c2S(=O)(=O)N1Cc1cn(Cc2ccc(Cl)cc2)nn1,-1,·,-3,1,0,·,·,·,·,·,·
N#Cc1ccccc1Sc1ccccc1N,·,1,·,·,·,·,·,·,·,·,·
c1ccc(-c2csc(Nc3ccc4c(c3)OCO4)n2)cc1,2.6*,·,21*,17*,22*,14*,7.8*,2,17*,·,·
CCOc1ccc(/C=N/NC(=O)Nc2ccccc2)cc1,-1,1,19*,5,6.6*,9.2*,5.2*,·,·,20*,1
O=C(Nc1ccc(N2CCOCC2)cc1)c1ccncc1,0,1,3,1,0,·,·,·,·,·,·
CC(C)c1ccc(NC(=O)c2csnn2)cc1,1.1*,0,13*,5,4.7*,12*,6.6*,·,·,13*,1
O=C(NC1CCCCN(Cc2cccc(Cl)c2)C1=O)c1ccc(Cl)cc1Cl (stereo not given),-1,·,-1,-4,-2,·,·,·,·,·,·
Cc1cccc(-c2cc3c(nn2)-c2ccccc2C3=O)c1,1.7*,-1,5,6.6*,1,·,·,1,8.6*,·,·
CC(=O)Oc1ccc(/C=N/NC(=S)Nc2ccccc2)cc1,0,3,17*,6,5.0*,15*,8.4*,·,·,16*,1
O=C(Nc1ccc(N2CCN(C(=O)c3ccccc3)CC2)cc1)c1ccc(Br)o1,-1,-1,-1,-4,-1,·,·,·,·,·,·
Cc1cc(NC(=O)c2cc(-c3ccccc3C)nc3ccccc23)no1,0,0,-2,5,0,·,·,·,·,·,·
CCOc1ccc(/C=N/Nc2ccccn2)cc1,1,1,17*,6.0*,5.8*,18*,10*,·,·,19*,1
CCOC(=O)CSc1nc2cc(OC)ccc2cc1C#N,1,2,13*,7.2*,4.8*,15*,8.1*,1,5,20*,1
CC(C)c1cc(C(=O)Nc2cccc(Cl)c2)no1,1,1,19*,7.8*,4.6*,16*,9.3*,2,5.8*,19*,1
O=C(NCCc1ccc(Cl)cc1)c1ccc2c(c1)OCO2,0,1,13*,4,11*,12*,6.6*,·,·,16*,1
CC(C)c1ccc(Nc2ncccc2C(=O)O)cc1,0,2,22*,6.0*,6.4*,15*,7.4*,·,·,21*,1
Cc1c(Cl)ccc2sc(NC(=O)c3ccco3)nc12,1.2*,3,21*,10*,6.0*,12*,8.7*,2,9.9*,21*,1
CC(=O)Oc1ccc2cc(-c3ccccc3)c(=O)oc2c1,-1,1,1,0,0,·,·,·,·,·,·
